# Measurements from article PMC7862700, “An all-to-all approach to the identification of sequence-specific readers for epigenetic DNA modifications on cytosine”.
# What was measured:
# Assay in all cases: DAPPL (digital affinity profiling via proximity ligation, sequencing); 10 mM Tris-HCl pH 7.5, 50 mM NaCl, 1 mM DTT, 4% glycerol, room temperature, 30 min; GST-TFs on glutathione beads, 16-mer random dsDNA library, 0.1% formaldehyde crosslink after washing; high values mean tight binding
# [1] = target: T1, FEV (Homo sapiens, UniProt Q99581 1-238); settings: protein: recombinant; tags: N-terminal GST; dsDNA, one strand shown
# T1 sequence: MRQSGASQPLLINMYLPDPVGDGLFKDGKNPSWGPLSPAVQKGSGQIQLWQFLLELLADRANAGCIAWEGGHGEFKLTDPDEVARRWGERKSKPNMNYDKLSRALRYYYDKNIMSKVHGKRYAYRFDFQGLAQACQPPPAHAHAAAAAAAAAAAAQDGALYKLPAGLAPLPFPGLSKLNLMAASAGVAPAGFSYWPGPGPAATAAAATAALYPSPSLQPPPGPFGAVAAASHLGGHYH
# Summary of the method: (§1)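 The binding signal reported is, for every hexamer, its read frequency for a factor over its read frequency for the tag-only sample. Reads came from pools of yeast-expressed, GST-fused human transcription factors on glutathione beads, barcoded with DNA and mixed with that sample, which were incubated with 200 nmole of a random double-stranded 16-mer DNA library in Tris/NaCl/DTT/glycerol buffer at room temperature for 30 min. After washing, the pools were crosslinked with 0.1% formaldehyde, proximity-ligated with BsaI/T4 ligase for 1 h at 37 °C, PCR-amplified and sequenced on an Illumina NextSeq500.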
# [2] = target: ETV5 (Homo sapiens, UniProt P41161 1-510); settings: protein: recombinant; tags: N-terminal GST; dsDNA, one strand shown
# Chain of ETV5 (P41161 whole entry): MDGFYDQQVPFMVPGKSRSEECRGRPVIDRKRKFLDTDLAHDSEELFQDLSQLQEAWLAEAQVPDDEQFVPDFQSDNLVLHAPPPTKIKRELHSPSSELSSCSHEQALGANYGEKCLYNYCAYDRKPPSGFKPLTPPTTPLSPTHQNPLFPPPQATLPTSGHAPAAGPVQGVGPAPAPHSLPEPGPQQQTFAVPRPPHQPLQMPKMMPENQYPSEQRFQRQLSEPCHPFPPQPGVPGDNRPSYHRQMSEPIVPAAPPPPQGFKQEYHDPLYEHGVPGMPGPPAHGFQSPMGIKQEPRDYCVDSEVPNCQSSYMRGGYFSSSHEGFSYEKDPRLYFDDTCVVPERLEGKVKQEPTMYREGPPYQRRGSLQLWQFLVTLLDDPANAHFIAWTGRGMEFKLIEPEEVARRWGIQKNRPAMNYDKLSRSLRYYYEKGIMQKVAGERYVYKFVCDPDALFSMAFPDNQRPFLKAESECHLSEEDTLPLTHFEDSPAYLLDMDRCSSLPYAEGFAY
# Summary of the method: as §1
# [3] = target: HSF1 (Homo sapiens, UniProt Q00613 1-529); settings: protein: recombinant; tags: N-terminal GST; chain copies: 3; dsDNA, one strand shown
# Chain of HSF1 (Q00613 whole entry): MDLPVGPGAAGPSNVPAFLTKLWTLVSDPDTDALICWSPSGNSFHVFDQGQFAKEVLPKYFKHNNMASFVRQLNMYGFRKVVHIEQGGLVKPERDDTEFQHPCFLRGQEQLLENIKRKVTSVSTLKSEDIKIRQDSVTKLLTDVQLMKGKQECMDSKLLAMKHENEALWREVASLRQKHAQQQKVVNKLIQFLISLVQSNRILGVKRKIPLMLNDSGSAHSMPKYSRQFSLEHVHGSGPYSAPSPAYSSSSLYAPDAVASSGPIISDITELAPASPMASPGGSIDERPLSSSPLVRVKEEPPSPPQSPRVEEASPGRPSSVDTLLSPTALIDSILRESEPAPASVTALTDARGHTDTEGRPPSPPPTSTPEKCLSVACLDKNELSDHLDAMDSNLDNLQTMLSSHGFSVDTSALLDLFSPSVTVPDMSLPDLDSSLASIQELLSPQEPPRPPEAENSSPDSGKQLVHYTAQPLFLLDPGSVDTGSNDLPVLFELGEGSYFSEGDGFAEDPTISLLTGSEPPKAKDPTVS
# Summary of the method: as §1
# [4] = target: T2, SPIC (Homo sapiens, UniProt Q8N5J4 1-248); settings: protein: recombinant; tags: N-terminal GST; dsDNA, one strand shown
# T2 sequence: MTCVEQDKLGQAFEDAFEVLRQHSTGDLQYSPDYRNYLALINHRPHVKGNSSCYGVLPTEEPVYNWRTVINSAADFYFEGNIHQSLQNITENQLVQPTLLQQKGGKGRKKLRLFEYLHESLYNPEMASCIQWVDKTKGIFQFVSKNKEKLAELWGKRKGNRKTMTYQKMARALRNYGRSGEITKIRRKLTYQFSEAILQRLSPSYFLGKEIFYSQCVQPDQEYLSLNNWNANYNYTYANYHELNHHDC
# Summary of the method: as §1
# [5] = target: ELF4 (Homo sapiens, UniProt Q99607 1-663); settings: protein: recombinant; tags: N-terminal GST; dsDNA, one strand shown
# Chain of ELF4 (Q99607 whole entry): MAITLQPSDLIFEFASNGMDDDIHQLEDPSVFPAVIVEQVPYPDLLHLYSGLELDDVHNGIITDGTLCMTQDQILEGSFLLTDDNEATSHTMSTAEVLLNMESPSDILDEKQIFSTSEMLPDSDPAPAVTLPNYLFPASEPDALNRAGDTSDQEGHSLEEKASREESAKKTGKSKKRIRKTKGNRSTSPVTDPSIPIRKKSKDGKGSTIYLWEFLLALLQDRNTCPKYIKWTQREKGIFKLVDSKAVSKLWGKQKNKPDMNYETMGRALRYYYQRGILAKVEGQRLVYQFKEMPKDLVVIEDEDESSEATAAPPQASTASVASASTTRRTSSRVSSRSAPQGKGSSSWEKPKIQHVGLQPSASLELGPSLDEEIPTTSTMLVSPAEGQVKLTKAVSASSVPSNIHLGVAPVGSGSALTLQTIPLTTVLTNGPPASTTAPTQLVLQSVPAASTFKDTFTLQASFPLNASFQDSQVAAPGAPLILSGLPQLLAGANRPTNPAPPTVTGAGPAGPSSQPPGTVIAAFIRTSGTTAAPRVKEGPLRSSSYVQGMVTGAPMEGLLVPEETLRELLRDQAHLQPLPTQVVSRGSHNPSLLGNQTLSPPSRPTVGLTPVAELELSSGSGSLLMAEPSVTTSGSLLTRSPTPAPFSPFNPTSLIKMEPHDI
# Summary of the method: as §1
# [6] = target: T3, ELK4 (Homo sapiens, UniProt P28324-2 1-405); settings: protein: recombinant; tags: N-terminal GST; dsDNA, one strand shown
# T3 sequence: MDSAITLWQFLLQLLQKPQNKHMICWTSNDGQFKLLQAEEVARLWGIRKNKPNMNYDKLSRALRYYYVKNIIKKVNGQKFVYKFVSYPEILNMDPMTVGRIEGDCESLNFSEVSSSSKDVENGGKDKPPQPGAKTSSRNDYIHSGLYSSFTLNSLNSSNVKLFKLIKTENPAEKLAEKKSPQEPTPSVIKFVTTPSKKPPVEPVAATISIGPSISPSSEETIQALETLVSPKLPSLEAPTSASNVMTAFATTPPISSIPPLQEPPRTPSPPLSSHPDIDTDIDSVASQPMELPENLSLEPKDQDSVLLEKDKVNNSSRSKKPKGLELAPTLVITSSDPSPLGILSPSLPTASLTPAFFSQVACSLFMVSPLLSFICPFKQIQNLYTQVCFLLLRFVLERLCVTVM
# Summary of the method: as §1
# [7] = target: T4, ETV2 (Homo sapiens, UniProt O00321 1-342); settings: protein: recombinant; tags: N-terminal GST; dsDNA, one strand shown
# T4 sequence: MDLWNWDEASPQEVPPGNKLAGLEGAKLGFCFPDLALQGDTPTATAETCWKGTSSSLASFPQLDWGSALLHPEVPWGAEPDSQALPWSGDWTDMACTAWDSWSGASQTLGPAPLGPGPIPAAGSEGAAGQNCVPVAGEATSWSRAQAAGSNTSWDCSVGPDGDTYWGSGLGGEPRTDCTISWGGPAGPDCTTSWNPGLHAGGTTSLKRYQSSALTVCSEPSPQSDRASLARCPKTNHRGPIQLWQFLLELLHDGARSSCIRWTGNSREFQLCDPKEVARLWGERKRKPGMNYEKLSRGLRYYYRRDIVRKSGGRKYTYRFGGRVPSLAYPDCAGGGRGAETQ
# Summary of the method: as §1
# [8] = target: T5, ELF3 (Homo sapiens, UniProt P78545 1-371); settings: protein: recombinant; tags: N-terminal GST; dsDNA, one strand shown
# T5 sequence: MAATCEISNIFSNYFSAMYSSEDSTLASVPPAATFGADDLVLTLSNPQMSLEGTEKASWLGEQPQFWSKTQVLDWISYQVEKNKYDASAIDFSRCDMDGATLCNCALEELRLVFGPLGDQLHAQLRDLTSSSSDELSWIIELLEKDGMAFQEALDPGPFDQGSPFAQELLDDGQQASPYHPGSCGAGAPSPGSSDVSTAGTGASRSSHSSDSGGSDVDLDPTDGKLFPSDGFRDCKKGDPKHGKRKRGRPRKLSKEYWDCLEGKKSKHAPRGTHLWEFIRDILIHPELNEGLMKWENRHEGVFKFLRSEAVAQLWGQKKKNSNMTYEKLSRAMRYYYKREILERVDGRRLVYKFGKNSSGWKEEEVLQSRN
# Summary of the method: as §1
# [9] = target: CRX (Homo sapiens, UniProt O43186 1-299); settings: protein: recombinant; tags: N-terminal GST; dsDNA, one strand shown
# Chain of CRX (O43186 whole entry): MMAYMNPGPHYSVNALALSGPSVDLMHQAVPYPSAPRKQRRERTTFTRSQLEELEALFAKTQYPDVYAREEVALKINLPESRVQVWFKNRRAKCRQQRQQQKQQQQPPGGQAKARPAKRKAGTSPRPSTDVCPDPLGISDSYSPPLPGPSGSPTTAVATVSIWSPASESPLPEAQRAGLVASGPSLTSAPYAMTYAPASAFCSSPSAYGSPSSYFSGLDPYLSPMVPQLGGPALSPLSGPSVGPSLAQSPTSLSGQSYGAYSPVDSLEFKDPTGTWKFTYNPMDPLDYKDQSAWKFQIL
# Summary of the method: as §1
# [10] = target: ETV1 (Homo sapiens, UniProt P50549 1-477); settings: protein: recombinant; tags: N-terminal GST; dsDNA, one strand shown
# Chain of ETV1 (P50549 whole entry): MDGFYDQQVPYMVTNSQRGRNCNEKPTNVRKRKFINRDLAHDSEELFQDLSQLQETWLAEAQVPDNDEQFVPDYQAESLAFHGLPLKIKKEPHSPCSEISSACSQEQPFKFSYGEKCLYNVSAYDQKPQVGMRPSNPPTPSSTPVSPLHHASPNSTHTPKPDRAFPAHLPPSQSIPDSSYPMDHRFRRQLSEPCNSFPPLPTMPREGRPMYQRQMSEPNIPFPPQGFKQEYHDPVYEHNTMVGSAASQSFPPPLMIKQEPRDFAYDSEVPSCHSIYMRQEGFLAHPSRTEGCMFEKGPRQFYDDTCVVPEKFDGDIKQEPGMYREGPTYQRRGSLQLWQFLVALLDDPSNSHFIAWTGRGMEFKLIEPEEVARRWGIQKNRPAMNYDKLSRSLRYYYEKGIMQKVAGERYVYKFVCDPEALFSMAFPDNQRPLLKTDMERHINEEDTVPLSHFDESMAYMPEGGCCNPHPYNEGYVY
# Summary of the method: as §1
# [11] = target: T6, ERF (Homo sapiens, UniProt P50548 1-548); settings: protein: recombinant; tags: N-terminal GST; dsDNA, one strand shown
# T6 sequence: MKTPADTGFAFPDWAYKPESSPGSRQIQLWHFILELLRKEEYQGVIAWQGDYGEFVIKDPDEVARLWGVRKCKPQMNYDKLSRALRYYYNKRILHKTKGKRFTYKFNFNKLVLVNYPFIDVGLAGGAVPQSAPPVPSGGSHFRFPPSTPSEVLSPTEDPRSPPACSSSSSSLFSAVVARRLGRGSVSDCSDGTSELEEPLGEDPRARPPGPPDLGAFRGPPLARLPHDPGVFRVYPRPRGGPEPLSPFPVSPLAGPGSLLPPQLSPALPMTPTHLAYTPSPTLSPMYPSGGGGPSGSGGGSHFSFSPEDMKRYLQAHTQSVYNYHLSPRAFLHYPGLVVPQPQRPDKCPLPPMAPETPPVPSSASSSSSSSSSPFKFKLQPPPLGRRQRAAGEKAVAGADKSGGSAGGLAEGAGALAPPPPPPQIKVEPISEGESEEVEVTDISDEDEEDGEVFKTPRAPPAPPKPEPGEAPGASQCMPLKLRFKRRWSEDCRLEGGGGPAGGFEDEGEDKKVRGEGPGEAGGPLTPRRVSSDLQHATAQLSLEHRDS
# Summary of the method: as §1
# [12] = target: T7, ETV3L (Homo sapiens, UniProt Q6ZN32 1-361); settings: protein: recombinant; tags: N-terminal GST; dsDNA, one strand shown
# T7 sequence: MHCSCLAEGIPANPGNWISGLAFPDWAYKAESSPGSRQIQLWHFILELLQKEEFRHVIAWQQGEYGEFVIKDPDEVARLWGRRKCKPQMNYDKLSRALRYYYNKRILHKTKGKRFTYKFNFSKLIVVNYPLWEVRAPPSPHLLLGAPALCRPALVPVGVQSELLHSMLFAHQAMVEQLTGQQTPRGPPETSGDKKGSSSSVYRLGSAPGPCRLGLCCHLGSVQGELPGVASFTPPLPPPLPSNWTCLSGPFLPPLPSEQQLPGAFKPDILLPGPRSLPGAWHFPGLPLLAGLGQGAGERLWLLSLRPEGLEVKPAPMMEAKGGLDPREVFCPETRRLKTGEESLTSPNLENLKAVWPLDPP
# Summary of the method: as §1
# [13] = target: T8, ETS2 (Homo sapiens, UniProt P15036 1-469); settings: protein: recombinant; tags: N-terminal GST; dsDNA, one strand shown
# T8 sequence: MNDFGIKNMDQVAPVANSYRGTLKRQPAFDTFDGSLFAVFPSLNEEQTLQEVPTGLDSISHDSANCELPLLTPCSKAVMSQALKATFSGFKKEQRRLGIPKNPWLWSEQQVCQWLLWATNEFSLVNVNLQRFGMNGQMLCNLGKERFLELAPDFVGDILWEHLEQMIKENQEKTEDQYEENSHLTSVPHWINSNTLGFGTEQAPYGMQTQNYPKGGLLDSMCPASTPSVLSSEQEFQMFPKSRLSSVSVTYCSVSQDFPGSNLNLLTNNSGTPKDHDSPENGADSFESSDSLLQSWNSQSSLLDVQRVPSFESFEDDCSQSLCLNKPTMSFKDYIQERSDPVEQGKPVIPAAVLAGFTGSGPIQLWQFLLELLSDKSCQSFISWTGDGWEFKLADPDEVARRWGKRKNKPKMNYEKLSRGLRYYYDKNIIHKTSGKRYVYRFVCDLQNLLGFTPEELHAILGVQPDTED
# Summary of the method: as §1
# [14] = target: T9, SPDEF (Homo sapiens, UniProt O95238 1-335); settings: protein: recombinant; tags: N-terminal GST; dsDNA, one strand shown
# T9 sequence: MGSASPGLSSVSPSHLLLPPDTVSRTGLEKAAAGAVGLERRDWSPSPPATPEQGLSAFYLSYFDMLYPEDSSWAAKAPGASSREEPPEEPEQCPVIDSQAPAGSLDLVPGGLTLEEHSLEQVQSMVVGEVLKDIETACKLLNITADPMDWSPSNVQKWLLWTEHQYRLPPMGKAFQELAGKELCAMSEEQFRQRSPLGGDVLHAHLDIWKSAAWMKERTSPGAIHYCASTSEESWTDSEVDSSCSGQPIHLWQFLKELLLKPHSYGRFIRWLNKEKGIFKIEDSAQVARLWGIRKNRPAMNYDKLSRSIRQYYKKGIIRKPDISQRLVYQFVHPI
# Summary of the method: as §1
# [15] = target: T10, ETV7 (Homo sapiens, UniProt Q9Y603 1-341); settings: protein: recombinant; tags: N-terminal GST; dsDNA, one strand shown
# T10 sequence: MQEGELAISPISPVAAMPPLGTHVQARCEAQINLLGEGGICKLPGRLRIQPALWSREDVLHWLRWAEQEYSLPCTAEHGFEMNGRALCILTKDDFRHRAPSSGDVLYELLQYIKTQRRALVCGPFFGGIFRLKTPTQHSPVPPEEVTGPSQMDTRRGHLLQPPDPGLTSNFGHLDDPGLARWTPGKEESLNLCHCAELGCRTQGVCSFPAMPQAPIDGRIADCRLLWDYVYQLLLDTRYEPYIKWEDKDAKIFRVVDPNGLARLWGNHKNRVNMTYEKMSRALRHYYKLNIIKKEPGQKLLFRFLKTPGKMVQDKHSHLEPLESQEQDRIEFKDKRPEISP
# Summary of the method: as §1
# [16] = target: T11, ELF5 (Homo sapiens, UniProt Q9UKW6-2 1-255); settings: protein: recombinant; tags: N-terminal GST; dsDNA, one strand shown
# T11 sequence: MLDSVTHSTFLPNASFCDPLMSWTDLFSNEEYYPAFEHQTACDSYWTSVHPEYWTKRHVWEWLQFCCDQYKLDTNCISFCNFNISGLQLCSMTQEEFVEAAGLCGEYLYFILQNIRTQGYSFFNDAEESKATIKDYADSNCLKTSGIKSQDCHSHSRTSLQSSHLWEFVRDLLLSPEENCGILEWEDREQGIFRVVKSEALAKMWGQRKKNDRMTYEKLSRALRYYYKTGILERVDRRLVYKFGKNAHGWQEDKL
# Summary of the method: as §1
# [17] = target: T12, ETV3 (Homo sapiens, UniProt P41162-2 1-143); settings: protein: recombinant; tags: N-terminal GST; dsDNA, one strand shown
# T12 sequence: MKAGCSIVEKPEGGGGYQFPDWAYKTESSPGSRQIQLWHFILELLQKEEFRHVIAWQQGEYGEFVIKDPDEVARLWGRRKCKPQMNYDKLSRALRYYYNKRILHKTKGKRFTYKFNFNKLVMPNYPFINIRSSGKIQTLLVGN
# Summary of the method: as §1
# [18] = target: ETV6 (Homo sapiens, UniProt P41212 1-452); settings: protein: recombinant; tags: N-terminal GST; dsDNA, one strand shown
# Chain of ETV6 (P41212 whole entry): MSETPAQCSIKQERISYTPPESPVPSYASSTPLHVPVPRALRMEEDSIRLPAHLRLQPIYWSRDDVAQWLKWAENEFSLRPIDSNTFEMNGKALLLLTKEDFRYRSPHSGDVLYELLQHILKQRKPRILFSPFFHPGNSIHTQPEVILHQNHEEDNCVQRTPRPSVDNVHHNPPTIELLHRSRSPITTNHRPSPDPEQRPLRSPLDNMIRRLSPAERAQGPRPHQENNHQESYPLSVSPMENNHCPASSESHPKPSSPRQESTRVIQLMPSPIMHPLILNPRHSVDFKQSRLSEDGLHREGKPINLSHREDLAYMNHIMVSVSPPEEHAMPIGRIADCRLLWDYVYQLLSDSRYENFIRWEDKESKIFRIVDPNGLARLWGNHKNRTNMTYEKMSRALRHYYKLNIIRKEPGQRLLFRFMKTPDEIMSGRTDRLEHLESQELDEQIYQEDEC
# Summary of the method: as §1
sequence,measurement,setting,value
AACCTG,binding signal,[1],"1.2 fold enrichment (6-mer frequency, TF over GST control)"
same,binding signal,[2],"1.16 fold enrichment (6-mer frequency, TF over GST control)"
same,binding signal,[3],"1.03 fold enrichment (6-mer frequency, TF over GST control)"
same,binding signal,[4],"1.04 fold enrichment (6-mer frequency, TF over GST control)"
same,binding signal,[5],"1.25 fold enrichment (6-mer frequency, TF over GST control)"
same,binding signal,[6],"1.3 fold enrichment (6-mer frequency, TF over GST control)"
same,binding signal,[7],"1.16 fold enrichment (6-mer frequency, TF over GST control)"
same,binding signal,[8],"1.12 fold enrichment (6-mer frequency, TF over GST control)"
same,binding signal,[9],"1.1 fold enrichment (6-mer frequency, TF over GST control)"
same,binding signal,[10],"1.14 fold enrichment (6-mer frequency, TF over GST control)"
same,binding signal,[11],"1.17 fold enrichment (6-mer frequency, TF over GST control)"
same,binding signal,[12],"1.08 fold enrichment (6-mer frequency, TF over GST control)"
same,binding signal,[13],"1.27 fold enrichment (6-mer frequency, TF over GST control)"
same,binding signal,[14],"1.13 fold enrichment (6-mer frequency, TF over GST control)"
same,binding signal,[15],"1.21 fold enrichment (6-mer frequency, TF over GST control)"
same,binding signal,[16],"1.16 fold enrichment (6-mer frequency, TF over GST control)"
same,binding signal,[17],"1.2 fold enrichment (6-mer frequency, TF over GST control)"
same,binding signal,[18],"1.14 fold enrichment (6-mer frequency, TF over GST control)"
